HepG2 viability – qHTS for Inhibitors of TGF-b: Cytotox Counterscreen | HepG2 CAGA-GFP viability, ATP luminescence, 18 h | Potency, µM (series often up to 46.1 µM), without a hit: at the highest dose activity change, negative = cytotoxicity, actives largely listed as cytotoxic | 0.76% of 410,000 active
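HepG2 CAGA-GFP cells (1000/well, DMEM with 1% FBS) received compound, then TGF-beta at 500 pg/mL final, and were incubated 18 hours at 37 degrees C. Viability was read by CellTiter-Glo luminescence. Media-only wells were set as complete cell-killing and DMSO as no toxicity.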
RORgamma inh – qHTS for inhibitors of ROR gamma transcriptional activity; Drosophila S2 Gal4-RORgamma UAS-luciferase reporter, 20 h; AID 2551, 2010; 5.4% of 310,000 active; Potency, µM (doses to about 53.6 µM), without a hit: at the top dose activity change, negative = inhibition, usual class: inhibitors; further: on the % scale 0 is the no-effect control and ±100 the full control effect; nearly all actives have a fitted effect of over 60% in size
Target sequence (P51450 whole entry, looked up, the tested form may be a part): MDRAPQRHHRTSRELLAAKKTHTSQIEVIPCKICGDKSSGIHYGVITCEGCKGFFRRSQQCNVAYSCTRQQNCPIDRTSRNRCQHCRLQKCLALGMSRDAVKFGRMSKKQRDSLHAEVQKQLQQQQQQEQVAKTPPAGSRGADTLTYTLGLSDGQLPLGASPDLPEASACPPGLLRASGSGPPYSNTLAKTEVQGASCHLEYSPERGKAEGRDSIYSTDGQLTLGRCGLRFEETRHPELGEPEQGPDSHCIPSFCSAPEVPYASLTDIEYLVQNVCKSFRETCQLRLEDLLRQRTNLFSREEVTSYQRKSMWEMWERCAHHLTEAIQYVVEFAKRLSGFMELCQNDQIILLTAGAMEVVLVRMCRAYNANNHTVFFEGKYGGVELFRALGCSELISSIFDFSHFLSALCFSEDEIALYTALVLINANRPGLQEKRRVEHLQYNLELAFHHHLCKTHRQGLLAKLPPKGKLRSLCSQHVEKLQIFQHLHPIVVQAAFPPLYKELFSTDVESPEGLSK
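In this cell-based reporter format, copper sulfate (700 uM final) drives Gal4–ROR gamma fusion expression from a metallothionein promoter in Drosophila Schneider cells; compounds preincubated 1 hr, reporter read after 20 hr at ambient temperature.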
ATXN viability – Viability Counterscreen for Primary qHTS for Inhibitors of ATXN expression | 0.49% of 400,000 active | S2 cells (HEK-293 line with an ATXN2-luciferase reporter) viability, CellTiter-Fluor protease fluorescence, 24 h | Potency, µM (highest dose often 56.7 µM), most hits filed as cytotoxic; further: nearly all actives have a fitted effect of over 40% in size
TGFb SMAD3 inh – qHTS for Inhibitors of TGF-b; Potency, µM (highest dose often 46.1 µM), inactives show at the top dose activity, negative = inhibition, most hits filed as inhibitors; HepG2 CAGA-GFP TGF-b/SMAD3 reporter, GFP fluorescence, 18 h; TGF-beta stimulated, 500 pg/mL final; 1.2% of 410,000 active; further: on the % scale 0 is the no-effect control and ±100 the full control effect; nearly all actives have a fitted effect of over 65% in size
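TGF-beta reporter screen: HEPG2 CAGA-GFP, 1% FBS, 500 pg/mL TGF-beta final, 18 h; per-cell GFP summed per well; curves fitted and categorized by class.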
ATXN2 expr inh – Primary qHTS for Inhibitors of ATXN expression. Potency, µM (doses to about 57 µM), without a hit: at the top dose activity change, negative = inhibition, usual class: inhibitors. HEK-293 ATXN2-luciferase reporter, luminescence, 24 h. 0.72% of 360,000 active. AID 1745845, 2022; further: on the % scale 0 is the no-effect control and ±100 the full control effect; nearly all actives have a fitted effect of over 55% in size
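ATXN2-luciferase reporter cells (luciferase flanked by upstream and downstream ATXN2 gene portions) were treated 24 h at 37 °C with compounds at up to 57 uM. SteadyGlo luminescence gave expression; GF-AFC fluorescence gave viability.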
VP16 counter – VP16 counterscreen qHTS for inhibitors of ROR gamma transcriptional activity. Drosophila S2 Gal4-VP16 UAS-luciferase, luminescence, 20 h. Potency, µM (doses to about 53.6 µM), for inactives: top-dose activity, negative = inhibition, usual class: inhibitors. 3.5% of 310,000 active. AID 2546, 2010;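 further: Gal4-VP16 expression switched on by copper sulfate through the metallothionein promoter; on the % scale 0 is the no-effect control and ±100 the full control effect; nearly all actives have a fitted effect of over 50% in size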
Starred values were filed as active, the others as inactive; i = inactive; ? = inconclusive; nt = not tested or not shown; [ ] = remark or other dose. The list is not random: actives were taken first. Their share in the collection is about 6.1%. The call rests on the fitted dose curve; in most records, active means well fitted curve in the direction sought with a large enough effect; inconclusive means small, poorly fitted or top-dose-only effect, or another doubt; inactive means no such curve, though single readings can be large; an effect the other way counts as inactive or inconclusive. Potency means the concentration at half of the fitted maximal effect.

SMILES	HepG2 viability	RORgamma inh	ATXN viability	TGFb SMAD3 inh	ATXN2 expr inh	VP16 counter
COc1ccc(OCCN2CCC(C(=O)NC(c3ccc(F)cc3)c3ncccc3C)CC2)cc1 (configuration not stated)	-17.4%	nt	i	-5.1%	-5.5%	nt
O=C(Nc1nccs1)c1ccc(COc2c(F)c(F)cc(F)c2F)cc1	-21.2%	11.2µM*	i	-26.4%	nt	-12.5%
Cc1ccc(S(=O)(=O)N(C)C)cc1NC(=S)NC(=O)C12CC3CC(CC(C3)C1)C2	-16.1%	7.08µM*	i	-1.9%	-11.9%	7.08µM*
CCOC(=O)C(=O)N(Nc1ccc(C)cc1)c1ccc(C)cc1	2.7%	-28.8%	i	2.8%	77.0%	24.0%
CCOC(=O)c1ccccc1NC(=O)c1sc2nc3n(c(=O)c2c1C)CCCC3	-2.2%	nt	nt	-7.9%	nt	nt
CCOC(=O)c1[nH]c(C)c(CCC(=O)Nc2ccc(N(CC)CC)cc2C)c1C	-17.6%	nt	i	-9.7%	-8.6%	nt
COc1ccc2nc(N3CCN(C(=O)C4CC4)CC3)sc2c1	-1.9%	nt	nt	?	nt	nt
N#CC1=C(N)N2C(=C(C#N)C1c1ccc(Br)cc1)Nc1ccccc12 (configuration not stated)	-43.1%	?	nt	2.82µM*	?	11.2µM*
Cc1cccc(Nc2nc(NCc3ccco3)c3ccccc3n2)c1	10µM*	18.9%	nt	?	25.1µM*	-9.1%
COc1ccc2[nH]c(C(O)C(O)c3nc4c(OC)c(OC)ccc4[nH]3)nc2c1OC (configuration not stated)	1.8%	nt	nt	-13.7%	nt	nt
S=C(NCc1ccccc1)NN1CCOCC1	-48.3%	?	i	0.0%	-12.5%	2.9%[10 µM]
O=[N+]([O-])c1ccccc1/C=C/C=N/n1c(-c2ccco2)n[nH]c1=S	4.2%	8.91µM*	i	-4.6%	-4.7%	6.3%
NC(=O)N/N=C/c1ccc(-c2cccc(C(F)(F)F)c2)o1	-24.3%	30.8%	i	-20.2%	11.8%	-1.9%
COc1ccc(Nc2nc3c(S(=O)(=O)c4ccc(C)cc4)nnn3c3ccsc23)cc1Cl	-12.0%	nt	nt	3.4%	nt	nt
COc1cccc(CNc2nc(NCC3CC3)nc3ccsc23)c1	-39.5%	nt	?	?	?	nt
Cc1ccc(-n2c(CC#N)n[nH]c2=S)c(C)c1	11.5%	-40.8%	i	-7.8%	27.0%	-11.3%
O=C(NCc1ccccc1Cl)C1CCN(S(=O)(=O)c2ccc3c(c2)CCCN3C(=O)C2CCC2)CC1	-24.1%	nt	?	-24.2%	-19.2%	nt
O=C(Nc1nnc(C2=COCCO2)o1)c1ccc(Br)cc1	nt	0.794µM*	nt	nt	nt	0.501µM*
Cc1cccc(Cn2nc(C(C)(C)C)cc2C(=O)Nc2ccc(F)cc2)c1	12.6µM*	0.5%	?	?	?	-5.8%
COc1ccc(C(C(=O)NC2CCCCC2)N(C(=O)CCl)c2cccc(Cl)c2)cc1 (configuration not stated)	11.2µM*	-30.4%[10 µM]	7.08µM*	?	6.31µM*	?
Nc1ncc(-c2ccccc2)c(-c2ccc(OCc3ccccc3)cc2O)n1	17.8µM*	40.2%	i	?	-7.0%	-10.4%
N#CC1=C(N)N2C(=C(C#N)C1c1cccc(Br)c1)Nc1ccccc12 (configuration not stated)	-50.2%	?	nt	3.16µM*	?	12.6µM*
O=C(O)c1cccc(NC(=S)NCc2ccccc2)c1	-0.1%	-3.1%	i	5.2%	1.3%	-2.6%
CC(=O)Nc1cc(-c2cccc(C(=O)NCCN(C)C)c2)cn2c(-c3cccc(C(F)(F)F)c3)cnc12	12.6µM*	nt	31.6µM*	?	-2.6%	nt
COc1ccc(NC(=O)N(C)C[C@H]2Oc3c(NC(=O)c4ccncc4)cccc3C(=O)N([C@H](C)CO)C[C@@H]2C)cc1	7.8%	nt	i	1.1%	-3.4%	nt
SMILES	HepG2 viability	RORgamma inh	ATXN viability	TGFb SMAD3 inh	ATXN2 expr inh	VP16 counter
CCCc1ncc(C(O)(c2ccccc2)c2ccc(C)cc2)n1C (configuration not stated)	-17.5%	?	i	-2.1%	-11.1%	4.8%
CCOc1ccc(-c2oc3ccc(C)cc3c(=O)c2O)cc1	-2.3%	nt	nt	?	22.8%	nt
CCOc1ccc(NC(=O)CSc2nc3nc(C)c(Cc4ccccc4)c(C)n3n2)cc1	1.6%	nt	nt	-13.2%	nt	nt
CCCC(C)NC(=S)Nc1cc(C)cc(C)c1 (configuration not stated)	-62.9%	1.41µM*	i	-0.4%	-8.2%	6.31µM*
CC(C)CC(=O)NC(=S)Nc1ccc(N2CCCC2)c(Cl)c1	-20.6%	0.398µM*	i	1.1%	-4.5%	2.82µM*
CC(C)(C)n1ncc2c(=O)n(Cc3c(Cl)ccc(Cl)c3Cl)cnc21	-2.3%	nt	nt	-2.3%	nt	nt
CCN(Cc1ccccc1)S(=O)(=O)c1ccc(C(=O)Nc2nnc(C)o2)cc1	-24.1%	0.562µM*	i	-20.4%	4.1%	0.562µM*
CN1CCN(CC(=O)N2N=C(c3cccs3)CC2c2ccco2)CC1 (configuration not stated)	-0.3%	-39.9%	i	8.2%	-1.8%	?
Cc1ccc(C2N(c3nccs3)C(=O)C3CCCN32)cc1 (configuration not stated)	-15.1%	12.6µM*	?	-18.1%	0.8%	-16.4%
c1ccc(CCCNc2ncnc3nc[nH]c23)cc1	-82.0%	1.6%	i	?	11.4%	1.9%
N#Cc1ncc(Cl)c2ccccc12	15.8µM*	3.2%	i	-15.8%	nt	5.7%
CCN(CCN(C)C)C(=O)Cn1ncc2c([nH]c3ccc(C)cc32)c1=O	-11.4%	nt	i	0.7%	-14.2%	nt
COc1ccc(C(=O)Nc2cc3c(cc2N2CCCCC2)n(C)c(=O)n3C)cc1OC	5.0%	3.55µM*	i	11.3%	31.8%	8.2%
Cc1cc(C)c2c(=O)cc(C(=O)Nc3ccc(S(=O)(=O)N(C)Cc4ccccc4)cc3)oc2c1	0.0%	nt	?	-0.7%	-9.4%	nt
COC(=O)[C@@H](Cc1c[nH]c2ccccc12)NC(=O)c1ccc2c(c1)OCO2	-26.7%	8.91µM*	i	-21.5%	13.1%	?
O=C(O)c1cccc2c1C(=O)c1ccccc1C2=O	-2.2%	-11.8%	i	-1.4%	-6.3%[11.3 µM]	-5.9%
Cc1nn(CCC(=O)NNC(=S)Nc2cccc(Cl)c2)c(C)c1[N+](=O)[O-]	-1.8%	-2.7%	i	22.3%	-8.8%	3.8%
CCOc1ccc(C2C(C#N)=C(N)SC(N)=C2C#N)cc1OC	nt	?	nt	nt	nt	0.0%
O=c1c2sc3ccccc3c2n(Cc2cccc(C(F)(F)F)c2)c(=O)n1Cc1ccc(F)cc1	-4.4%	nt	i	-25.6%	-11.0%	nt
COc1ccc(C2c3c(n(C)c4ccccc34)C(=O)N2CC(=O)Nc2ccc(Cl)cc2)cc1 (configuration not stated)	-28.6%	nt	nt	2.51µM*	nt	nt
Cc1cccc(Cc2c(C)[nH]c(=O)c(C#N)c2C)c1	3.4%	-30.6%	?	-1.2%	-12.9%	11.3%
